Hits are enriched below; roughly 2.6% of the tested compounds scored in any of these assays.
PKA-R1A activ: activators of PKA-R1A complex | PKA-R1A dissociation, Cy5-IP20 fluorescence polarization; scaled: DMSO 0%, 113 µM cGMP 100% | activation, % at 11.4 µM | 340,000 compounds, 0.083% hits | P00514+P68181;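 active = percent activation above the mean of all tested compounds plus 3 SD, cut at about 19% in these data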;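 also: higher means more PKAc released from R1A so a rise in polarization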
PKA-R2B act: PKA-R2B complex activation; activation, % at 11.4 µM; 340,000 compounds, 0.079% hits; AID 504700; P22694+P31323; PKA-R2B holoenzyme dissociation, Cy5-IP20 fluorescence polarization; R2B truncated from residue 108, S112A mutant; 0% DMSO only, 100% 113 µM cGMP;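 active = activation above a cutoff set at the mean over all compounds plus 3 SD, cut at about 18% in these data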;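 also: higher means more holoenzyme dissociation and a rise in polarization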
PAFAH1B2 FP inh: PAFAH1B2 (human) inhibition | P68402 | recombinant PAFAH1B2, FP-rhodamine activity probe, fluorescence polarization | inhibition, % at 3.39 µM | 340,000 compounds, 1.2% hits;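 active = inhibition above the mean of all tested compounds plus 3 SD, cut at about 24% in these data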;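 also: 0% = enzyme with DMSO and 100% = wells lacking PAFAH1B2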
Target sequence (P68402 whole entry, looked up): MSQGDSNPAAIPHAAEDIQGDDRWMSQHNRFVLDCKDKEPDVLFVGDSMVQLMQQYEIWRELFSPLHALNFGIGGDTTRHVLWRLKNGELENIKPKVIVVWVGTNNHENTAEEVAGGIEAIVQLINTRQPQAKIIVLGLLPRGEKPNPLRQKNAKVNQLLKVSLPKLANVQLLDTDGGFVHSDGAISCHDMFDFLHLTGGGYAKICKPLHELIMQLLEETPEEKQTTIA
pPAFAH inh: pPAFAH (human) enzyme inhibition. Q13093. recombinant pPAFAH, FP-rhodamine probe fluorescence polarization. inhibition, % at 3.39 µM. 330,000 compounds, 1.5% hits;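 active = inhibition above the mean inhibition across the screen plus 3 SD, cut at about 25% in these data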;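 also: inhibitors block binding of the rhodamine activity-based probe so polarization drops; 0% = enzyme with DMSO and 100% = wells lacking pPAFAH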
Target sequence (Q13093 whole entry, looked up): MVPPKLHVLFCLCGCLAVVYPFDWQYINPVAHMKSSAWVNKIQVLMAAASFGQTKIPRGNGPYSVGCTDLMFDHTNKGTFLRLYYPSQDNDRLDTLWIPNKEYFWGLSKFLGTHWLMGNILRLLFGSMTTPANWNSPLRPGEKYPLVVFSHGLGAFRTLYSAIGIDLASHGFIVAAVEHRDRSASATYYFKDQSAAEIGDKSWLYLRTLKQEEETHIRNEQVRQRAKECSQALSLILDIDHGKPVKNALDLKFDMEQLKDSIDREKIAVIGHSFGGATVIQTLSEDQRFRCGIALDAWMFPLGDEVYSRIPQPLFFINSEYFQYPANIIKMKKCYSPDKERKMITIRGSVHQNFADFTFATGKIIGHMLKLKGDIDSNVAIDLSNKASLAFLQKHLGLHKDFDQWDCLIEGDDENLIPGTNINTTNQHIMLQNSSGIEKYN
PAFAH2 inh: inhibitors of human PAFAH2; recombinant PAFAH2, FP-rhodamine activity probe, fluorescence polarization; AID 492956; inhibition, % at 3.39 µM; 340,000 compounds, 0.99% hits; Q99487;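 active = inhibition above the mean over all tested compounds plus 3 SD, cut at about 30% in these data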;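 also: inhibitors block probe labeling of enzyme so polarization drops; 0% = enzyme with DMSO and 100% = wells lacking PAFAH2 protein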
PAFAH1B3 inh: inhibitors of human PAFAH1B3; 340,000 compounds, 0.28% hits; inhibition, % at 3.39 µM; recombinant PAFAH1B3, FP-rhodamine probe, fluorescence polarization; Q15102;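 active = inhibition above the screen-wide average of all tested compounds plus 3 SD, cut at about 25% in these data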;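 also: 0% = enzyme with DMSO only and 100% = wells lacking PAFAH1B3 protein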
* marks the source's active call; other numbers are inactive results; . = no result shown.

SMILES	PKA-R1A activ	PKA-R2B act	PAFAH1B2 FP inh	pPAFAH inh	PAFAH2 inh	PAFAH1B3 inh
COc1ccccc1CC(=O)O/N=C(\N)Cc1cccc2ccccc12	13.8	5.8	2.6	-0.6	34.5*	-4.0
O=C(COC(=O)CCC1CCCC1)NCc1ccc(Cl)cc1	-6.6	-9.6	3.6	29.6*	11.6	1.0
C[C@H]1CN([C@@H](C)CO)C(=O)CCCn2nncc2CO[C@@H]1CN(C)Cc1ccc(-c2ccccc2)cc1	-1.1	-0.2	.	.	.	.
O=C(CCSc1ccc(Cl)cc1)N1CCCCCC1	-2.8	1.0	66.3*	6.5	7.6	1.6
CCc1cc2c(=O)c(-c3cscn3)coc2c(CN(C)C)c1O	-7.9	0.4	4.2	27.3*	10.8	4.3
CCC(C)NC(=O)c1ccc(CS(=O)(=O)Cc2ccc(Cl)cc2)o1 (stereo not drawn)	2.1	-10.6	7.0	25.5*	5.0	12.2
CN(C)c1cccc(/C=C(\C#N)c2ccccc2)c1	-8.7	11.3	5.8	33.7*	-4.7	8.4
Cc1c(C(=O)O)cccc1-n1c(C)cc(/C=C(/C#N)C(=O)NCc2ccccc2)c1C	.	.	.	29.5*	.	.
CC(Oc1ccc(Br)cc1)C(=O)NCCCN1CCCC1=O (stereo not drawn)	-11.8	-13.0	7.2	2.3	-3.7	6.7
O=C(COC(=O)/C=C/c1ccc2c(c1)OCO2)Nc1ccc(S(=O)(=O)N2CCCC2)cc1	-2.0	18.3	-2.2	3.5	-7.9	-7.3
Cc1ccc(NC(=O)CSC2=C(C#N)C(c3ccco3)CC(=O)N2)cc1 (stereo not drawn)	-11.0	2.6	-4.6	0.4	5.0	7.6
COc1cc(/C=N/Nc2ccccc2[N+](=O)[O-])cc(OC)c1O	4.7	7.3	-0.1	20.8	1.6	5.7
COc1ccccc1/C=C/C=N/NC(=O)c1cc(-c2ccco2)[nH]n1	.	.	.	29.5*	.	.
Cc1ccc(C)c(SCC(=O)OCC(=O)Nc2ccc(S(=O)(=O)N3CCOCC3)cc2)c1	-9.2	-22.4	5.8	25.6*	2.1	7.7
COCCCn1c(=O)c2ccccc2n(Cc2ccccc2)c1=O	-1.9	-1.3	2.5	1.9	3.7	6.1
O=C(CO/N=C/c1ccc(OC(F)F)cc1)NC1CCCCC1	-23.4	-2.7	1.3	0.5	-2.5	6.2
CC12CC3CC(C)(C1)CC(C(=O)N1CCN(C(=O)c4ccco4)CC1)(C3)C2	4.3	0.9	35.5*	6.0	5.9	11.2
C=CCn1c(=O)n(CCOC)c(=O)c2sc3ccccc3c21	-7.0	-1.4	5.4	27.6*	2.4	-4.4
CCOc1ccc(S(=O)(=O)Nc2ccc(C(=O)NCC(c3ccco3)N3CCCCC3)cc2)cc1 (stereo not drawn)	4.3	1.9	2.1	3.5	-6.9	-1.8
CC(=O)N1CCCc2cc(S(=O)(=O)N3CCCC(C(=O)NCc4ccccc4Cl)C3)ccc21 (stereo not drawn)	-8.9	-10.5	3.2	7.3	3.2	3.2
O=C(CSc1ccccc1C(=O)O)c1ccc(Cl)cc1	-8.4	-0.6	11.7	0.0	6.6	3.0
CC1CCCCC1NC(=O)CSc1nnc(-c2ccco2)n1C (stereo not drawn)	-5.7	3.8	3.3	1.8	0.0	-4.3
O=C(O)c1ccccc1NS(=O)(=O)c1ccc(N/N=C/c2cccc(O)c2O)c([N+](=O)[O-])c1	3.9	-2.7	44.0*	.	63.3*	47.9*
Cc1cc(C(=O)NN=C2CC(=O)CC(C)(C)C2)c(C)o1	-1.9	8.8	6.7	0.2	-4.9	0.1
CCCSc1ccc([C@@H]2[C@H]3C(=O)N(CC)C(=O)[C@H]3[C@]3(C(=O)OC)CCCCN23)cc1	-1.3	4.1	-3.2	9.3	1.5	4.7
SMILES	PKA-R1A activ	PKA-R2B act	PAFAH1B2 FP inh	pPAFAH inh	PAFAH2 inh	PAFAH1B3 inh
CCOC(=O)c1ccc(N2CCN(c3ccccc3F)CC2)c(NC(=O)Nc2cccc(OC)c2)c1	-17.2	-8.0	-8.3	25.6*	-10.3	-22.1
Cc1cccc(OCCC(=O)Nc2ccc(N3CCOCC3)cc2N2CCOCC2)c1	-5.7	-3.7	0.7	-0.9	0.1	6.5
CCCCN1C(=O)C(CC(=O)NC2CCCCC2)CC(C(=O)N(C)C)=C1C (stereo not drawn)	-14.5	-10.5	.	.	.	.
OCCC1CCCCN1CC(O)COCc1ccc(Cl)cc1 (stereo not drawn)	6.8	1.6	0.3	4.2	1.0	5.5
CCOc1ccc(CCNC(=O)CCn2ccc3cc(S(=O)(=O)N4CCCC4)ccc32)cc1	-9.7	0.2	4.4	4.0	8.4	2.8
COc1ccc(/C=N/N2C(=O)CSC2=S)cc1Br	-4.8	7.7	-7.1	28.8*	0.4	-8.8
COc1ccc(CCC(=O)NCCS(=O)(=O)N2CCN(c3ccc(OC)cc3)CC2)cc1	-2.6	1.1	3.9	0.9	-2.4	8.8
Cc1ccc(C2=C(O)C(=O)C(c3ccc(C)cc3)=C(O)C2=O)cc1	-0.1	-0.1	40.5*	.	62.7*	65.1*
CCn1c(CSc2nccn2C)nc2cc(C(=O)O)ccc21	-7.1	-12.7	29.7*	24.5	24.9	14.6
CC(=O)N1CCCc2cc(S(=O)(=O)N3CCCC(C(=O)Nc4cccc(C)c4)C3)ccc21 (stereo not drawn)	3.8	1.4	0.3	33.1*	-0.1	9.8
COc1ccc2c(C(=O)c3ccc(C)cc3)n(Cc3ccc(C(N)=O)cc3)[n+]([O-])c2c1	0.3	-1.7	4.5	-0.5	2.3	-1.7
O=C(CNC(=O)C1CCCCC1)OCC(=O)c1cccc(Cl)c1	4.2	-3.1	2.9	6.0	5.1	1.5
O=C(NCc1cccnc1)/C(=C/c1ccc(-c2cccc(C(F)(F)F)c2)o1)NC(=O)c1ccccc1	8.5	-3.8	5.1	29.8*	-7.1	5.1
O=C1NN(c2cccc(Br)c2)C(=O)/C1=C/c1ccc(-c2cc([N+](=O)[O-])ccc2O)o1	-1.2	0.3	17.1	28.0*	47.3*	31.4*
O=C1NCCN(CC2CCN(CCc3ccccc3)CC2)C1=O	2.5	8.8	.	.	.	.
COc1cc(OC)cc(C(=O)OCC(=O)NC(C)CCc2ccccc2)c1 (stereo not drawn)	-14.2	-2.4	6.3	3.6	-2.0	-1.6
CCCCCC(=O)N1C[C@H](O)[C@@H](n2cc(C3CC3)nn2)C[C@@H]1c1ccc(C)cc1	0.7	-10.3	.	.	.	.
CC(=O)NC(CCS(C)(=O)=O)C(=O)Nc1ccc(Cl)c(Cl)c1 (stereo not drawn)	2.6	0.3	-1.2	27.3*	1.5	-5.6
O=C(O)COc1ccccc1C(Nc1ccccn1)c1cc(Cl)c2cccnc2c1O (stereo not drawn)	-10.1	-6.9	1.8	32.3*	29.0	2.8
COc1cccc(C(=S)N2CCOCC2)c1OS(=O)(=O)c1ccc(Cl)cc1	-3.1	-7.5	-2.9	27.1*	-2.2	10.9
N/C(=N\OC(=O)CCc1ccccc1)c1ccc(Br)cc1	-0.8	-12.4	71.0*	6.3	-1.5	4.3
